Results published in PubChem BioAssay (NCATS).
Records with an inconclusive call do not appear. The source made the active and inactive calls. The call rests on the fitted dose curve.

Key:
[1] = Primary qHTS for inhibitors of SARS-S pseudo-typed particle cell entry (AID 1479145); further: nearly all actives have a fitted effect of over 45% in size
[2] = Primary qHTS for Huh7 cytotoxicity: counterscreen for inhibitors of MERS-S pseudotyped particle cell entry (AID 1479147)
[3] = Primary qHTS for inhibitors of MERS-S pseudo-typed particle cell entry (AID 1479149); further: nearly all actives have a fitted effect of over 60% in size
[4] = Primary qHTS for Vero E6 cytotoxicity: counterscreen for inhibitors of SARS-S pseudo-typed particle cell entry (AID 1479150)
On the % scale 0 is the no-effect control and ±100 the full control effect.

N[C@@H](CSSC[C@H](N)C(=O)O)C(=O)O
inactive: outcome [1] inactive [at 0.573 µM] | activity change, negative = cytotoxicity [2] 2.73% [at 0.573 µM] | outcome [3] inactive [at 0.573 µM] | activity change, negative = cytotoxicity [4] 4.84% [at 0.573 µM]

Cc1cccc(CN2CCN(C(c3ccccc3)c3ccc(Cl)cc3)CC2)c1 (stereo not drawn)
inactive: Potency [1] | Potency [2] | Potency [3] | Potency [4]

CCN(CC)C(=O)C1CN2CCc3cc(OC)c(OC)cc3C2CC1OC(C)=O (stereo not drawn)
inactive: Potency [1] | Potency [2] | Potency [3] | Potency [4]

CC(=O)OCC(=O)[C@@]12N=C(C)O[C@@H]1C[C@H]1[C@@H]3CCC4=CC(=O)C=C[C@]4(C)[C@H]3[C@@H](O)C[C@@]12C
inactive: Potency [1] | Potency [2] | Potency [3] | Potency [4]

CN1CCOC(c2ccccc2)c2ccccc2C1 (stereo not drawn)
inactive: Potency [1] | Potency [2] | Potency [3] | Potency [4]

COc1cc(OC)cc(OC)c1
inactive: Potency [1] | Potency [2] | Potency [3] | Potency [4]

C[C@]12CC[C@@H]3c4ccc(O)cc4CC[C@H]3[C@@H]1C[C@@H](O)[C@@H]2O
inactive: Potency [1] | Potency [2] | Potency [3] | Potency [4]

Nc1c2c(nc3ccccc13)CCCC2
inactive: Potency [1] | Potency [2] | Potency [3] | Potency [4]

Cc1c(C(=O)NN2CCCCC2)nn(-c2ccc(Cl)cc2Cl)c1-c1ccc(Cl)cc1
inactive: Potency [1] | Potency [2] | Potency [3] | Potency [4]

Cn1cnc2c1c(=O)[nH]c(=O)n2C
inactive: Potency [1] | Potency [2] | Potency [3] | Potency [4]

C/C(=C(/OCCOc1ccc(Cl)cc1)c1ccc(Cl)cc1Cl)n1ccnc1
inactive: Potency [1] | Potency [2] | Potency [3] | Potency [4]

C[C@@H]1C[C@H]2[C@@H]3CCC4=CC(=O)C=C[C@]4(C)[C@@]3(Cl)[C@@H](O)C[C@]2(C)[C@@]1(OC(=O)c1ccco1)C(=O)CCl
inactive: Potency [1] | Potency [2] | Potency [3] | Potency [4]
